Rows were chosen to be rich in hits. Some 3% of all compounds tested hit in one or more screens of this group.
GALC G270D up: raises human GALC G270D mutant activity in cells; 145M-Twi-hGALC-G270D cells (Twitcher mouse brain line with human GALC G270D), HMU-beta-Gal fluorescence, 48 h; Potency, µM (series often up to 57.5 µM), hits mostly activators; P54803; AID 1159614; hit rate 0.1% among 45,000; further: nearly all actives have a fitted effect of over 65% in size
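Fluorescence readout: HMU-β-gal cleavage by mutant GALC (0.1 mM final, citrate/phosphate pH 5.2 with 1 mg/mL taurocholate), stopped with carbonate/bicarbonate plus Triton X-100. Cells: murine Twitcher 145M-Twi expressing human G270D GALC; qHTS for activators.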
PMP22 txn: PMP22 gene transcription modulation; hit rate 2% among 43,000; Potency, µM (doses to about 57.5 µM), usual class: inhibitors; S16 Pmp22-F2sN Schwann cells, FLuc/NLuc coincidence luminescence, 24 h; active means clear falling dose curves in both reporters; inconclusive means both reporters move, but less clearly or upward; inactive means either reporter flat; the % is the NLuc reporter signal
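Reporter cells (S16 Pmp22-F2sN, 500–1,000 per well) exposed to compounds for 24 h, 37C, 5% CO2; lysis with FLuc read after 10 min, then Stop&Glo and NLuc read after 10 min.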
mTORC1 inh: inhibitors of mTORC1 signaling in Tsc2-/- p53-/- MEF cells; Tsc2-/- p53-/- MEF, phospho-rpS6 immunofluorescence/PI, 24 h; Potency, µM (doses to about 38.3 µM), actives largely listed as inhibitors; hit rate 0.78% among 44,000; further: nearly all actives have a fitted effect of over 50% in size
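Cell-based qHTS: Tsc2-/- p53-/- MEF, 24 h cpd, 37 °C; fix/perm, anti-phospho-S6 Alexa-488 + PI; Acumen 488 nm scan; pS6/PI ratio, % positive cells; rapamycin 7.5 nM = inhibition ref; PI count = viability.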
p53null 39C tox: selectivity test: cytotoxicity in p53 null cells, nonpermissive temperature | H1299 p53-null (neo) cells, 39C, ATPlite viability, 24 h | Potency, µM (highest dose often 46.1 µM), usual class: cytotoxic | hit rate 0.97% among 55,000; further: nearly all actives have a fitted effect of over 50% in size
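Temperature-shift cytotoxicity format: compound titrations on p53-null or A138V-expressing H1299 cells held 24 hr at 39C, cell ATP then measured, AC50 from Hill model.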
S16 viability: cytotoxicity in S16 Pmp22-F2sN Schwann cells; S16 Pmp22-F2sN Schwann cells (luciferase reporters placed in the Pmp22 gene) viability, CellTiter-Glo, 24 h; Potency, µM (highest dose often 57.5 µM), hits mostly cytotoxic; hit rate 0.48% among 43,000; further: nearly all actives have a fitted effect of over 65% in size
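Rat S16 Schwann reporter line, 24 h treatment with library compounds delivered at 23 nL per well. Cell viability by CellTiter-Glo luminescence.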
p53null 32C kill: p53 null cell cytotoxicity, permissive temperature. hit rate 0.62% among 55,000. Potency, µM (doses to about 46.1 µM), most hits filed as cytotoxic. H1299-neo p53 null cells, ATP luminescence, 24 h, 32C; further: nearly all actives have a fitted effect of over 55% in size
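We seeded p53-null H1299-neo cells, incubated them overnight at 37C, and added compounds across a range up to 46 uM. After 24 hours at 32C, ATP reagent was applied for 20 min at room temperature and luminescence recorded.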
NLuc saturating: inhibits NanoLuc at saturating substrate, PMP22 counter-screen | shares compounds with PMP22 txn | Secreted NLuc enzyme (filtered S16 cell medium), Nano-Glo luminescence | hit rate 4% among 690 | Potency, µM (top dose mostly 57.5 µM), actives largely listed as inhibitors
NLuc Km ctr: inhibits NanoLuc under Km conditions, PMP22 counter-screen; shares compounds with PMP22 txn; Potency, µM (doses to about 57.5 µM), hits mostly inhibitors; AID 1508639; secreted NLuc enzyme, coelenterazine luminescence, Km conditions; hit rate 5% among 690
FLuc counter: inhibits firefly luciferase, PMP22 counter-screen; AID 1508640; purified P. pyralis FLuc, luminescence, 10 min; 690 tested, under 10 active; shares compounds with PMP22 txn; Potency, µM (highest dose often 57.5 µM), usual class: inhibitors
Target sequence (P08659 whole entry, looked up): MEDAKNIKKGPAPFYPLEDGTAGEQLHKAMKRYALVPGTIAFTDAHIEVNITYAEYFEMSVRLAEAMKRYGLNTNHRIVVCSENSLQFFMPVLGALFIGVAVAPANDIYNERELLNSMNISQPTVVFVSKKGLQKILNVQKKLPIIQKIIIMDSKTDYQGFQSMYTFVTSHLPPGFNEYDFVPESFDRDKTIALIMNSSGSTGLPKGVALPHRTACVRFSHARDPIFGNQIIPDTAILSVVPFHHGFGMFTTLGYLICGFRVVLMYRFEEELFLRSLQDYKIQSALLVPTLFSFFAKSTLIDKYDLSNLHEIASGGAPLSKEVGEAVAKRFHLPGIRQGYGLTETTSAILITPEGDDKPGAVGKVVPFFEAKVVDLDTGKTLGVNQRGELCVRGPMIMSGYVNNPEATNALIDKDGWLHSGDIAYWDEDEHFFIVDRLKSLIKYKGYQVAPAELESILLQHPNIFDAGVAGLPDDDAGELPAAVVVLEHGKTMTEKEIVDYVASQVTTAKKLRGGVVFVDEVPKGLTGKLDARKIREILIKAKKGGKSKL
S16 F2sN tox cnf: S16 Schwann cell cytotoxicity, confirmatory; shares compounds with PMP22 txn; Potency, µM (series often up to 57.5 µM), actives largely listed as cytotoxic; S16 Schwann cells viability, CellTiter-Glo ATP luminescence, 24 h; hit rate 7% among 690
PMP22 txn conf: confirmation of modulators of PMP22 gene transcription in S16 cells; shares compounds with PMP22 txn; S16 Schwann cells Pmp22-F2sN, dual luciferase, 24 h; Potency, µM (titrated, usually from 57.5 µM), usual class: inhibitors; hit rate 22% among 690; AID 1508646; active means clear falling dose curves in both reporters; inconclusive means both reporters move, but less clearly or upward; inactive means either reporter flat; the % is the FLuc reporter signal
PMP22 prot conf: rat PMP22 protein level modulation, confirmatory | shares compounds with PMP22 txn | S16 Schwann cells Pmp22-HiBiT, luminescence, 48 h | Potency, µM (highest dose often 27.9 µM), usual class: inhibitors | 95 tested, under 10 active
Large screens that a line does not name were inactive (follow-up assays come after a bar, where shown). Unless noted, the call rests on the fitted dose curve; in most records, active means well fitted curve in the direction sought with a large enough effect; inconclusive means small, poorly fitted or top-dose-only effect, or another doubt; inactive means no such curve, though single readings can be large; an effect the other way counts as inactive or inconclusive.

COc1cccc(CNC(=O)CSc2ncc3c(n2)-c2cc(Cl)ccc2N(C)S3(=O)=O)c1	none
CCN1CCN(c2ncnc3c2cnn3-c2ccc(C)cc2)CC1	none
Cc1c(C(=O)OC2CCCCC2)[nH]c2c1C(=O)CC(c1ccccc1)C2 (stereo not drawn)	PMP22 txn 13µM | NLuc saturating inactive | NLuc Km ctr inactive | FLuc counter inactive | S16 F2sN tox cnf inactive | PMP22 txn conf inconclusive
CCOC(=O)c1ccc(N2C(=O)c3[nH]nc(-c4ccc(C)cc4)c3C2c2ccc(O)c(OCC)c2)cc1 (stereo not drawn)	PMP22 txn 13µM | NLuc saturating inactive | NLuc Km ctr inactive | FLuc counter inactive | S16 F2sN tox cnf inconclusive | PMP22 txn conf inconclusive | PMP22 prot conf inactive
CCCCN(CC)C(=O)CSc1nc2n[nH]c(C)c2c(=N)n1-c1ccc(CC)cc1	PMP22 txn 17µM, S16 viability inconclusive, p53null 32C kill inconclusive | NLuc saturating inconclusive | NLuc Km ctr inconclusive | FLuc counter inactive | S16 F2sN tox cnf inactive | PMP22 txn conf inconclusive
Clc1cccc(-n2ncc3c(N4CCCCCC4)ncnc32)c1	p53null 32C kill inconclusive
Cc1c(C(=O)OC2CCCCC2)[nH]c2c1C(=O)CC(c1ccccc1Cl)C2 (stereo not drawn)	PMP22 txn 6µM, mTORC1 inh inconclusive, S16 viability inconclusive | NLuc saturating inactive | NLuc Km ctr inconclusive | FLuc counter inactive | S16 F2sN tox cnf inactive | PMP22 txn conf inactive
O=S(=O)(NCC(c1ccco1)S(=O)(=O)c1cccs1)c1ccc(Cl)cc1 (stereo not drawn)	PMP22 txn 15µM, mTORC1 inh 18µM | NLuc saturating inconclusive | NLuc Km ctr inconclusive | FLuc counter inactive | S16 F2sN tox cnf inactive | PMP22 txn conf 7.6µM | PMP22 prot conf inactive
CC(=O)c1cc(-c2ccccc2)n(CC(=O)N2CCC(C)CC2)c1C	none (no result: GALC G270D up, PMP22 txn, mTORC1 inh, S16 viability)
Cc1ccc(C(=O)Nc2ccc(S(=O)(=O)N3CCC(c4nc5ccccc5s4)CC3)cc2)cc1	PMP22 txn 12µM | NLuc saturating inactive | NLuc Km ctr inactive | FLuc counter inactive | S16 F2sN tox cnf inactive | PMP22 txn conf 15µM | PMP22 prot conf inconclusive
CCCCN(CC)C(=O)CSc1nc2n[nH]c(C)c2c(=N)n1-c1cccc(C)c1	PMP22 txn inconclusive
